The values that follow come from PubChem BioAssay (NCATS).

Structures are written as SMILES. Results filed as inconclusive are left out. A number with no mark means an inactive call. The source made the active and inactive calls. The call rests on the fitted dose curve; in most records, active means well fitted inhibition curve with a large enough effect; inconclusive means small, poorly fitted or top-dose-only effect; inactive means flat fitted curve, though single readings scatter.

Test [1] in a line: Drug repurposing screens with cells derived from glioblastoma tumor samples (AID 1345199). Further: nearly all actives have a fitted effect of over 40% in size. Conditions: GBM patient neurospheres viability, ATP luminescence, 48 h. In a few lines: (§1)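 Primary testing used CD133+ neurospheres from four GBM patients, seven concentrations, 48 h exposure and ATP-based viability; confirmation added three slower-growing patient lines.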
A further test deals with astro (control astrocytes). The description is as above. Conditions: viability, ATP luminescence, 48 h; series mostly up to 45.9 µM. In a few lines: as §1
[2] abbreviates: at 45.9 µM (top of the series), tumour line B.
The mark [3] stands for this setting: at 45.9 µM (top of the series), tumour line D.
Setting [4] is: at 46 µM (top of the series), tumour line A.
The mark [5] stands for this setting: at 46.1 µM (top of the series), tumour line C.
[6] abbreviates: at 20 µM (top of the series), tumour line C.
Where [7] appears, read: at 21.2 µM (top of the series), tumour line B.
[8] abbreviates: at 21.2 µM (top of the series), tumour line D.
Setting [9] is: at 21.3 µM (top of the series), tumour line A.
On the % scale 0 is the no-effect control and ±100 the full control effect; potency means the concentration at half of the fitted maximal effect.

As to `C[N+]1(C)[C@@H]2CC(OC(=O)C(O)(c3cccs3)c3cccs3)C[C@H]1[C@@H]1O[C@@H]12` (stereo not given in full), the activity, negative = cell killing in test [1] (setting [2]) was -12.3%; in test [1] (setting [3]), 0.442%; in test [1] (setting [4]), -24.6%; in test [1] (setting [5]), -20.7%. Besides, the Potency result in the test on astro is “inactive”.
With `CC(C)[C@@H](N)C(=O)O`, the activity, negative = cell killing in test [1] (setting [2]) was -4.72%; in test [1] (setting [3]), -10.1%; in test [1] (setting [4]), -15.5%; in test [1] (setting [5]) it was -0.187%. In the test on astro, the Potency entry is “inactive”.
On to `O=C1C2CC3CC1CC(O)(C3)C2`, for which the activity, negative = cell killing is 0.0639% in test [1] (setting [2]), -11.1% in test [1] (setting [3]), -19.7% in test [1] (setting [4]) and -14.8% in test [1] (setting [5]). Further, the Potency result in the test on astro was “inactive”.
`CC(C)(CO)[C@@H](O)C(=O)NCCC(=O)NCCSSCCNC(=O)CCNC(=O)[C@H](O)C(C)(C)CO`: the activity, negative = cell killing in test [1] (setting [2]) was -16.4%; in test [1] (setting [3]), -15.1%; in test [1] (setting [4]), -16.6%; in test [1] (setting [5]), -15.9%. In addition, the Potency result with astro was “inactive”.
Turning to `CC(=O)Nc1ccc(OC(C)=O)cc1`, the activity, negative = cell killing in test [1] (setting [2]) was -2.78%; in test [1] (setting [3]), 2.27%; in test [1] (setting [4]), -21%; in test [1] (setting [5]), -27.8%. In the test on astro, the Potency result was “inactive”.
In the same order, the values of `CC1(C)S[C@@H]2[C@H](N3C(=O)C(c4ccccc4)NC3(C)C)C(=O)N2[C@H]1C(=O)O` (stereo not given in full) are -8.88%, -1.4%, -5.42%, -5.2% and “inactive”.
With `CCCC(=O)Nc1c(I)cc(I)c(CC(CC)C(=O)O)c1I` (stereo not given), the activity, negative = cell killing in test [1] (setting [2]) is -12.8%; in test [1] (setting [3]), 14.7%; in test [1] (setting [4]), -17.5%; in test [1] (setting [5]), -13.2%. The Potency entry in the test with astro was “inactive”.
`O=C(O)/C=C/c1ccccc1`: the activity, negative = cell killing was -13.6% in test [1] (setting [2]), 12.4% in test [1] (setting [3]), -20.1% in test [1] (setting [4]) and 7.51% in test [1] (setting [5]). For the same compound, the Potency entry in the test with astro is “inactive”.
As for `O=C(O)CCC/C=C\C[C@@H]1[C@@H](/C=C/[C@@H](O)COc2cccc(C(F)(F)F)c2)[C@H](O)C[C@@H]1O`, the activity, negative = cell killing in test [1] (setting [2]) is -0.927%; in test [1] (setting [3]), 2.71%; in test [1] (setting [4]), -17.8%; in test [1] (setting [5]) it was 3.43%. Moreover, the Potency result in the test with astro is “inactive”.
For the compound `CC(=O)N=c1sc(S(N)(=O)=O)nn1C`, the activity, negative = cell killing is -7.38% in test [1] (setting [6]), -5.71% in test [1] (setting [7]), -24.8% in test [1] (setting [8]) and -18.1% in test [1] (setting [9]). Further, in the test with astro, the Potency result is “inactive”.
Take `FC(F)OC(Cl)C(F)(F)F` (stereo not given): the activity, negative = cell killing was -4.99% in test [1] (setting [2]), -20.2% in test [1] (setting [3]), -34.3% in test [1] (setting [4]) and -9.7% in test [1] (setting [5]). Besides, the Potency entry with astro is “inactive”.
With `CC(C)NCC(O)COc1ccccc1-n1cccc1` (stereo not given), the activity, negative = cell killing in test [1] (setting [2]) is -14.4%; in test [1] (setting [3]), -7.4%; in test [1] (setting [4]) it was 15.7%. Also, in test [1] (tumour line C), the Potency was 25.9 µM (active). In addition, the Potency entry in the test on astro was “inactive”.
For the compound `C=N[C@@H](C(=O)N[C@@H]1C(=O)N2[C@@H]1SC(C)(C)[C@@H]2C(=O)O)c1ccccc1`, the activity, negative = cell killing in test [1] (setting [2]) is -11%; in test [1] (setting [3]), -11.4%; in test [1] (setting [4]), -8.19%; in test [1] (setting [5]) it was -15.6%. The Potency entry in the test with astro is “inactive”.
In the same order, the values of `CN(C)C=Nc1c(I)cc(I)c(CCC(=O)O)c1I` are -15.9%, 6.53%, -8.71%, -9.66% and “inactive”.
In the same order, the values of `O=C(O)[C@H]1C(=CCO)O[C@H]2CC(=O)N12` are -8.67%, -21.6%, -18.4%, -12.5% and “inactive”.
In the same order, the values of `CCOC(=S)SSC(=S)OCC` are -12.5%, -2.86%, -27.4%, -5.03% and “inactive”.
Regarding `CNCC(O)c1ccc(OC(=O)C(C)(C)C)c(OC(=O)C(C)(C)C)c1` (stereo not given), the activity, negative = cell killing in test [1] (setting [6]) was 5.42%; in test [1] (setting [7]), -16.5%; in test [1] (setting [8]), -22.8%; in test [1] (setting [9]) it was -18%. In the test on astro, the Potency result was “inactive”.
Turning to `CC(/C=C/C=C(\C)C(=O)O[C@@H]1O[C@H](CO[C@@H]2O[C@H](CO)[C@@H](O)[C@H](O)[C@H]2O)[C@@H](O)[C@H](O)[C@H]1O)=C\C=C\C=C(C)\C=C\C=C(/C)C(=O)O[C@@H]1O[C@H](CO[C@@H]2O[C@H](CO)[C@@H](O)[C@H](O)[C@H]2O)[C@@H](O)[C@H](O)[C@H]1O`, the activity, negative = cell killing in test [1] (setting [2]) was -13.5%; in test [1] (setting [3]), 5.42%; in test [1] (setting [4]), -21.7%; in test [1] (setting [5]), 10.7%. In addition, the Potency entry in the test with astro was “inactive”.
As to `O=C1c2ccccc2CN2C(=O)c3ccccc3CN12`, the activity, negative = cell killing in test [1] (setting [2]) was -20.4%; in test [1] (setting [3]) it was -5.7%; in test [1] (setting [4]), -23.1%; in test [1] (setting [5]), -20%. Besides, the Potency entry in the test with astro was “inactive”.
`O.O.O.O.O.O.O.O=S(=O)([O-])[O-].[Co+2]`: the activity, negative = cell killing in test [1] (setting [2]) was -22.6%; in test [1] (setting [3]), 15.1%; in test [1] (setting [4]), -23.8%; in test [1] (setting [5]), 10.4%. Moreover, in the test on astro, the Potency result is “inactive”.
`OC[C@@H](O)C(O)[C@H](O)CO`: the activity, negative = cell killing was -10.5% in test [1] (setting [2]), -11.3% in test [1] (setting [3]), -25% in test [1] (setting [4]) and 11.8% in test [1] (setting [5]). In the test on astro, the Potency result was “inactive”.
